Screens: PubChem BioAssay, National Center for Advancing Translational Sciences (NCATS)
FMDV antiviral: blocks foot and mouth disease virus; FMDV antiviral cell-based qHTS; Potency, µM (series often up to 57.9 µM), for inactives: at the top dose activity change, negative = inhibition, usual class: inhibitors; actives 1.2% (n = 410,000); AID 1159524; calls by dose curve; tested in HEK293T cells; note: read-out not given here; potency is the fitted concentration of half-maximal effect; % is set by controls: 0 for no effect and ±100 for the full control effect; nearly all actives have a fitted effect of over 45% in size
CHX counter: counter-screen for Shiga toxin inhibitors: cycloheximide protein synthesis inhibition. cell reporter, cycloheximide protein synthesis inhibition counterscreen. max response, %. actives 12% (n = 300,000); in the data active = max response mostly above about 13%, no sharp cut-off; inactive = mostly below about 14%; note: read at 38.3 µM for the half of the compounds with a filed dose; 0% is about no effect
Shiga toxin inh: inhibitors of Shiga toxin in Vero cells | Vero cells, Shiga toxin protein synthesis inhibition reporter | inhibition, % at 38.7 µM | actives 9.2% (n = 290,000) | AID 2315; in the data active = inhibition mostly above about 28%, no sharp cut-off; inactive = mostly below about 43%; note: 0% is about no effect
Marburg entry inh: blocks Marburg virus binding to or entry into cells. Marburg virus pseudotyped entry inhibition, cell reporter. Potency, µM (doses to about 37.8 µM), without a hit: top-dose activity change, negative = inhibition, hits mostly inhibitors. actives 1.8% (n = 300,000); calls by dose curve; tested in HEK293 cells; note: potency is the fitted concentration of half-maximal effect; % is set by controls: 0 for no effect and ±100 for the full control effect
HCV inhibitor: inhibitors of hepatitis C virus infection; actives 3.4% (n = 340,000); Potency, µM (highest dose often 41.8 µM), for the others: at the top dose activity change, negative = inhibition, hits mostly inhibitors; Huh7.5.1 HCVcc-Cre infection, luciferase reporter, 44 h; active = well fitted inhibition curve with a large enough effect; inconclusive = small, poorly fitted or top-dose-only effect, or another doubt; inactive = no such curve, though single readings can be large or run the other way; note: potency is the fitted concentration of half-maximal effect; % is set by controls: 0 for no effect and ±100 for the full control effect
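A cell-based infection assay in which seeded cells (1,000 per well) receive test compound after 4 h, are inoculated with HCVcc-Cre at approximately 0.5 moi, and are incubated 44 h before luminescence detection.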
LASV entry inh: Lassa virus entry inhibition; Lassa virus pseudotype entry inhibition, cell reporter; Potency, µM (titrated, usually from 37.9 µM), for the others: at the top dose activity change, negative = inhibition, actives largely listed as inhibitors; actives 1.2% (n = 300,000); AID 540256; calls by dose curve; tested in HEK293 cells; note: potency is the fitted concentration of half-maximal effect; % is set by controls: 0 for no effect and ±100 for the full control effect; nearly all actives have a fitted effect of over 50% in size
* marks the source's active call; other numbers are inactive results; ? = inconclusive; . = not tested or not shown; [ ] = dose if it differs, or a comment. Rows were chosen to be rich in hits. Some 13% of all compounds tested hit in one or more screens of this group.

SMILES | FMDV antiviral | CHX counter | Shiga toxin inh | Marburg entry inh | HCV inhibitor | LASV entry inh
Cc1c(-c2nc(N)nc(Nc3ccccc3)n2)oc2ccccc12 | 32% | 39* | 77* | ? | ? | ?
O=C(c1cc2c(s1)CCCC2)N1CCC2(CC1)OCCO2 | 61% | 22* | 76* | 18% | -4% | 0%
Cc1nc2ccccc2n1C(=O)c1ccccc1[N+](=O)[O-] | -14% | -6 | -11 | 11% | -2% | 1%
Cc1cc(C(C)(C)CC(C)(C)C)ccc1OCCOCC[N+](C)(C)Cc1ccccc1 | ? | . | . | . | 2.8µM* | .
CSCCC(N=CC1=C(O)CC(C)(C)CC1=O)C(=O)O (stereo unspecified) | -10% | -3 | -6 | 7% | 12% | 10%
Cc1ccc(CC(=O)N2CCOCC2)cc1 | 21% | 10 | 34 | 9%[46.1 µM] | 15% | 8%
COc1ccccc1OCC(=O)Nc1cc(Cl)ccc1N1CCCCC1 | ? | . | . | ? | 10µM* | -8%
Nc1ccccc1NC(=O)c1ccccc1N | 28% | 36* | 30* | ? | 2% | 6%
O=C1CCC(C(=O)Nc2nnc(C3CC3)s2)=NN1 | -9% | -3 | 7 | -10%[46.1 µM] | 1% | 1%
Cc1ccc(-n2nc3c(=O)n(CCCC(=O)N4CCCCC4)nc(C)c3c2C)cc1 | -4% | -1 | -9 | . | 1% | .
O=C(Nc1ccccc1OC(=O)c1ccc(Cl)cc1)c1ccc(Cl)cc1 | 54% | 37* | 34* | -27% | 10% | -1%
Cn1c(SCc2ccccc2)nnc1-c1ccco1 | 14% | 41* | 82* | 26%[46.1 µM] | 5% | ?
O=C(N/N=C/c1ccccn1)c1cc(-c2ccccc2)nc2ccccc12 | -41% | 7 | 26 | . | 11% | .
O=C(Cc1c(Cl)cccc1Cl)Nc1ccncc1 | -25% | -2 | -10 | . | -12% | .
C[C@H]1CN([C@@H](C)CO)C(=O)CCCn2nncc2CO[C@H]1CN(C)C(=O)c1ccc(N2CCN(C)CC2)cc1 | -16% | . | . | . | . | .
CC(=O)Nc1cccc(Oc2nc(C(F)(F)F)nc3ccccc23)c1 | -19% | 0 | -4 | 0%[46.1 µM] | -14% | 24%[46.1 µM]
COc1ccc(-c2noc(C3CC(=O)N(c4cc(C)cc(C)c4)C3)n2)cc1 (stereo unspecified) | ? | . | . | . | . | 3%[46.1 µM]
CCCN1CCC(=O)N([C@H](CSc2ccc(OC)cc2)c2ccccc2)CC1 | 33% | 15* | 37* | . | -10% | .
CC(C)OP(=O)(OC(C)C)C(NC(=O)c1ccccc1)C(N)=O (stereo unspecified) | -6% | -1 | -22 | -3%[46.1 µM] | 10% | -4%[46.1 µM]
CCOC(=O)c1c(C)[nH]c(NC(=O)NNC(=O)c2ccccc2Cl)c1C | -20% | . | . | . | 11µM* | .
COc1cc2c(c(OC)c1OC)-c1ccc(N(C)CC(OC)OC)c(=O)cc1[C@@H](NC(C)=O)CC2 | -1% | -7 | 14 | 1µM* | 22% | ?
CCOc1ccc(NC(=O)c2c(NC(=O)CN3CCCC3)sc3c2CCC3)cc1 | -21% | 19 | -5 | 7% | -18% | 24%
CN1C2CCC1CC(OC(=O)CCN1CCCC1)C2 (stereo unspecified) | 19% | -3 | -6 | -24% | -3% | -3%
O=C(C1=C(O)C(=O)N(c2nccs2)C1c1ccccc1)c1cc2ccccc2o1 (stereo unspecified) | -18% | 44* | 59* | ? | -3% | ?
O=C(c1cc(-c2ccco2)on1)N1CCCc2ccccc21 | 29% | 16* | 105* | 8% | -5% | 12%
SMILES | FMDV antiviral | CHX counter | Shiga toxin inh | Marburg entry inh | HCV inhibitor | LASV entry inh
Cc1ccc2c(c1)C(=O)C(=O)N2Cc1ccc(OC(C)C)cc1 | -9% | . | . | ? | . | ?
COc1ccc(C/C(=N\OC(C)=O)c2ccc(OC)cc2)cc1 | 28% | 18* | 23 | 2%[46.1 µM] | 0% | -26%[46.1 µM]
Fc1ccccc1OCCCCSc1ncccn1 | 74% | 27* | 22 | -6% | 8% | 13%
CC(NC(=O)c1ccc([N+](=O)[O-])o1)C12CC3CC(CC(C3)C1)C2 (stereo unspecified) | -2% | 35* | 45* | -17%[46.1 µM] | -26% | -2%
O=S1(=O)N=C(Nc2ccc(N3CCOCC3)c(Cl)c2)c2ccccc21 | 34% | 48* | 85* | ? | -12% | ?
COc1ccc(CC(=O)Nc2ccc(C(N)=O)cc2)cc1 | -19% | 0 | -7 | -1%[46.1 µM] | -8% | ?
CCCCC(=O)c1c(O)c2ccccc2oc1=O | 11% | 11 | -13 | 0% | -4% | 4%
Cn1c(=O)c2c(nc(NCCc3ccccc3)n2CC(=O)NCCc2ccccc2)n(C)c1=O | -25% | -2 | 2 | 10% | -12% | -9%
c1ccc(NC2=NCCS2)cc1 | 22% | 0 | 28 | . | 6% | .
NS(=O)(=O)c1ccc(NC(=O)c2cc(-c3ccccc3O)n[nH]2)cc1 | 9% | -8 | -1 | 14% | 8% | -2%
O=C(CCNS(=O)(=O)c1ccccc1)N1CCCCCC1 | 28% | 32* | 47 | . | 16% | .
Cc1cc(N2CCOCC2)n2ncc(-c3ccccc3Cl)c2n1 | 30% | 41* | 88* | ? | ? | 1%
CC(=O)Nc1c(Cl)cc2c(c1Cl)Cc1cc(C#N)ccc1-2 | 9% | . | . | -20% | ? | 0%[46.1 µM]
COCCNC(=S)Nc1ccc2[nH]c(=O)[nH]c2c1 | -12% | -2 | -7 | . | 3% | .
Cc1ccsc1C(=O)OCC(=O)NCCC1=CCCCC1 | 12% | 22* | 35 | 17% | ? | -1%
CCC(OC(=O)C(NC(=O)c1ccccc1)c1ccccc1)C(=O)Nc1cc(C)on1 (stereo unspecified) | . | -2 | 26 | -1% | 21% | -6%
CC1=NN(C(N)=S)C(=O)C1N=Nc1ccc(C)cc1C (stereo unspecified) | . | 29* | 59* | 7% | . | .
COc1cccc(CN2C(=O)C(C)N(C(=O)c3ccccc3)c3ccccc32)c1 (stereo unspecified) | ? | 0 | 5 | 10µM* | ? | ?
Cc1cc(NC(=O)CSc2nc(N)c(NC(=O)c3ccc(F)c(F)c3)c(=O)[nH]2)no1 | -3% | 2 | -3 | ? | 11% | 15%
CSc1ccc(CN(C)C(=O)C23CC4CC(CC(Cl)(C4)C2)C3)cc1 | -8% | -2 | 2 | -28%[46.1 µM] | -23% | 0%[46.1 µM]
Oc1ccc2ccccc2c1C=Nc1cc(C(F)(F)F)ccc1N1CCCC1 | -18% | 14 | 51* | -23% | -20% | -12%
CCOC(=O)c1sc2ncnc(N3CCN(CC)CC3)c2c1C | 2% | -5 | 17 | -6%[46.1 µM] | ? | 5%
Clc1cccc(-c2cc3nc4c(c(NCc5ccco5)n3n2)CCCC4)c1 | . | 47* | 131* | -28% | 10µM* | -3%
COc1ccc(Cl)cc1NC(=O)c1cc(-c2ccccc2)on1 | -4% | -1 | . | . | 10% | .
O=C(Nc1ccc(OC(F)(F)F)cc1)c1ccc2nccnc2c1 | ? | 27* | 79* | ? | ? | -22%[46.1 µM]
CSCC[C@H](NC(=O)[C@@H]1Cc2ccccc2CN1)C(=O)NC1CCCC1 | 13% | 13 | -9 | . | 6% | .
